Test results reported in PubChem BioAssay.

Each compound was assayed against NADPH oxidase 2 (Homo sapiens) (UniProt P04839) (assay: compounds shifting NOX2 Amplex Red fluorescence – cell-based, HEK293-NOX2, PMA-stimulated, NOX inhibitor project, primary screen (AID 1159; further: test concentration not given here)). Conditions: 45 min, higher = more signal, called active from +8 up or from −8 down.
Chain of NADPH oxidase 2 (Homo sapiens) (P04839 whole entry, looked up): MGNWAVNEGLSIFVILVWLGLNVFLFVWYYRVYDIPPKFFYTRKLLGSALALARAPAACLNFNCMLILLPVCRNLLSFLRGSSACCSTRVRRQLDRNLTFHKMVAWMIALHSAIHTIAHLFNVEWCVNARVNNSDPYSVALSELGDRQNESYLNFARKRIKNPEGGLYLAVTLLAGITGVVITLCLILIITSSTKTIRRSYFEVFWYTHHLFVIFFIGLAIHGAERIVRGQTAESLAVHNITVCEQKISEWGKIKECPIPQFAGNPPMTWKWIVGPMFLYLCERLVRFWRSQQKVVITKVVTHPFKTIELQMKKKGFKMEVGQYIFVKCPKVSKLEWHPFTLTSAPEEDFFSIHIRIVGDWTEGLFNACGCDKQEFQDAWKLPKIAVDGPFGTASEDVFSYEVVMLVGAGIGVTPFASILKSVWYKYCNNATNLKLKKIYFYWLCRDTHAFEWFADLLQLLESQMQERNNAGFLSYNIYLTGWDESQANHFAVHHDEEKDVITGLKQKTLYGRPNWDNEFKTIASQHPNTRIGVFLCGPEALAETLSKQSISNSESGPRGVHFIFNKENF

z-score, inactive:
COCCCNC(=O)[C@@]1(Sc2ccc(C)cc2)CC(=O)N(Cc2ccccc2)[C@@H]1c1ccc(CO)cc1I 1.26, COC(=O)[C@H](C)NC(=O)CCC1CC(OC(=O)NCCc2ccc(F)cc2)CC2(CCCC(COC(=O)NCC(c3ccccc3)c3ccccc3)O2)O1 (stereo not given in full) 0.238, COc1ccccc1CN1C(=O)c2ccccc2[C@@H](C(=O)NCC(F)(F)F)[C@@H]1c1ccc(CO)cc1 0.629, Cc1cc2c(c(=O)o1)[C@H](O)[C@H]1O[C@H]1C2=O 1.67, CCN(CC)c1ccc(N2CC=CC34O[C@@H]5/C=C\CCC(C)OC(=O)C5[C@H]3C(=O)N(CCCO)[C@@H]4C2=O)cc1 (stereo not given in full) 0.056, O=C1O[C@@H](c2ccccc2)[C@@H](c2ccccc2)N2[C@@H](c3ccccc3OCCO)[C@]3(C(=O)Nc4ccc(C#CCCO)cc43)[C@@H](C(=O)O)[C@H]12 0.559, COc1ccc([Si](C)(C)[C@@H]2[C@@H](CC(=O)N3CCC[C@H]3CO)O[C@]3(C(=O)N(Cc4cccc(N5CCC5=O)c4)c4ccccc43)[C@H]2C)cc1 2.1, CC(C)(C)N1CC=CC23O[C@@H]4C=CCCOC(=O)C4[C@H]2C(=O)N(CCCCCO)[C@@H]3C1=O (stereo not given in full) 1.26, COc1cccc([C@@H]2Oc3ccc(Br)cc3C(=O)[C@H]2O)c1 0.658, CO[C@H]1COC(=O)[C@@H]2CCCN2C(=O)CC=C[C@@H](C)[C@H](OC)COC(=O)CC=C[C@@H]1C -0.331
